Data taken from ChEMBL document CHEMBL1157539, “Thousands of chemical starting points for antimalarial lead identification” (Nature, 2010).

Tests used:
Format in all cases: functional
Plasmodium falciparum [1] = assay: GSK_TCMDC: Inhibition of Plasmodium falciparum 3D7 in whole red blood cells, using parasite LDH activity as an index of growth. Test compounds present at 2uM
Plasmodium falciparum [2] = assay: GSK_TCMDC: Inhibition of Plasmodium falciparum Dd2 in whole red blood cells, using parasite LDH activity as an index of growth. Test compounds present at 2uM
HepG2 = assay: GSK_TCMDC: Percent inhibition of human HepG2 cell line. Test compounds present at 10uM.

Row | Structure (SMILES) | Inhibition (Plasmodium falciparum [1]) | Inhibition (Plasmodium falciparum [2]) | Inhibition (HepG2)
1 | CCC(O)(C#Cc1c(C)nc(N)nc1N)CC | 97% | 0% | 63%
2 | O=C(Nc1cccc(CN2CCN(C(=O)c3cccc(Cl)c3)CC2)c1)c1cccs1.O=C(O)C(F)(F)F | 94% | 94% | 17%
3 | CC(C)(C)c1ccc(CN2CCC(CNC(=O)c3cc(-c4cccc(C(F)(F)F)c4)cs3)C2)cc1.O=C(O)C(F)(F)F (stereo not drawn) | 100% | 84% | 80%
4 | CCCCCN1CCCN(Cc2cccc(NC(=O)c3cc4ccccc4s3)c2)CC1.O=C(O)C(F)(F)F | 99% | 30% | 29%
5 | CCn1c(Cc2ccccc2)nnc1SCC(=O)N1c2ccccc2Sc2ccccc21 | 99% | 96% | 0%
6 | c1ccc(Oc2ccc(Nc3ccnc4cc(-c5cccc(CN6CCOCC6)c5)ccc34)cc2)cc1 | 100% | 100% | 14%
7 | COc1cccc(CC(=O)N2CCC(n3c(C)nc4ccc(F)cc43)CC2)c1 | 100% | 99% | 0%
8 | COc1cc2nc(N(C)C)nc(Nc3ccc(OCc4ccccc4)cc3)c2cc1OC | 100% | 100% | 91%
9 | CNC(=O)C(C)N(c1ccc(Cl)cc1)c1nc(C(C)(C)C)cs1 (stereo not drawn) | 99% | 98% | 0%
10 | c1ccc(Oc2ccc(Nc3ccnc4cc(-c5csc(CN6CCCCC6)n5)ccc34)cc2)nc1 | 100% | 95% | 22%
11 | CC(C)NCc1ccc(-c2ccc(NC(=O)c3cccc(C#N)c3)cc2)cc1.O=C(O)C(F)(F)F | 99% | 77% | 40%
